The results in this text go back to PubChem BioAssay (Tox21).

Results filed as inconclusive are left out. The source made the active and inactive calls. Unless noted, calls follow the shape of the full dose curve.

Assay [1] deals with Gonadotropin-releasing hormone receptor (Homo sapiens) (UniProt P30968). In words: Human gonadotropin-releasing hormone receptor (GnRHR) small molecule agonists, calcium flux assay in GnRHR-HEK293 cells (AID 1920063). Also: nearly all actives have a fitted effect of over 35% in size. An outline of the steps: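 HEK293 cells stably expressing human GnRHR were dye-loaded for 1 h at 37 C. Compound was added in agonist mode and fluorescence (Ex/Em 480/540) recorded kinetically for 3 min. Fifteen concentrations, triplicates.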

Assay [2] concerns the target KiSS-1 receptor (Homo sapiens) (UniProt Q969F8). The experiment in a line: Human kisspeptin (KISS1R) small molecule agonists, calcium flux assay in KISS1R-HEK293 cells (AID 1920064; active = well fitted activation curve with a large enough effect in the repeat runs). An outline of the steps:
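HEK293 cells stably expressing human KISS1R were loaded with calcium dye for 1 h at 37 C, then given compound; fluorescence (Ex/Em 480/540) was read kinetically for 3 min. Fifteen concentrations, triplicate.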
In general terms: Calcium flux is commonly read through the fluorescence of an indicator in the cells.

Assay [3] can be described thus: G protein-coupled receptor (GPCR) small molecule agonists, calcium flux assay: HEK293 wild type cell line counter screen (AID 1920065). The essentials: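 Wild-type HEK293 cells plated 18 h, loaded with calcium dye 1 h at 37 C, then compounds added in agonist mode (ATP as positive control). Kinetic fluorescence Ex/Em 480/540 recorded 3 min at 1 sec intervals; 15 concentrations, triplicate.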

Assay [4] can be described thus: p53 small molecule agonists, cell-based qHTS assay with human liver microsomes (AID 1963577).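 Also: p53 response element beta-lactamase reporter cells with liver microsomes plus NADPH.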 An outline of the steps: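 Steps: plate p53RE-bla cells, incubate 5 h at 37 C; add compound in DMSO; add microsomes (0.5 mg/mL final) and NADPH (0.5 mg/mL final); incubate 16 h at 37 C; add LiveBLAzer, 2 h RT; read fluorescence.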
Assay [5] is described as follows: p53 small molecule agonists, cell-based qHTS assay with rat liver microsomes (AID 1963578). An outline of the steps:
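Metabolic activation is supplied by rat liver microsomes with NADPH (each 0.5 mg/mL final). p53RE-bla cells incubate with compound 16 h at 37 C; reporter activity is measured by LiveBLAzer fluorescence.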
On the technique in general: qHTS replaces the single test concentration by a dilution series.

The nature of assay [6]: p53 small molecule agonists, cell-based qHTS assay with human liver microsomes: qHTS cell viability counter screen (AID 1963579). Also: nearly all actives have a fitted effect of over 45% in size. The essentials:
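After the 460/530 nm beta-lactamase read, CellTiter-Glo was added to the same wells and luminescence measured after 30 min at room temperature, giving viability of p53RE-bla cells treated 16 h with compounds plus microsomes and NADPH.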

Assay [7] can be described thus: p53 small molecule agonists, cell-based qHTS assay with rat liver microsomes: qHTS cell viability counter screen (AID 1963580). Also: nearly all actives have a fitted effect of over 45% in size. Also: potency is read from the fitted curve at half-maximal effect. The essentials:
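p53RE-bla HCT-116 cells (4,000/well) rested 5 h at 37 C, then given Tox21 compounds in DMSO with rat liver microsomes (0.5 mg/mL final) plus NADPH (0.5 mg/mL final) for 16 h at 37 C. Viability read by CellTiter-Glo luminescence after 30 min at room temperature.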

The nature of assay [8]: p53 small molecule agonists, cell-based qHTS assay: qHTS cell viability counter screen (AID 1963581). Also: nearly all actives have a fitted effect of over 45% in size. The essentials: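 p53RE-bla HCT-116 cells, compounds added 5 h after plating and incubated 16 h at 37 C. Cytotoxicity measured in the same wells as intracellular ATP by CellTiter-Glo luminescence after 30 min at room temperature.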
Assay [9] in a line: p53 small molecule agonists, cell-based qHTS assay (AID 1963582; active = well fitted activation curve with a large enough effect in the signal ratio in the repeat runs, not every such curve was filed as active; the % refers to the signal ratio). The essentials: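 p53RE-bla reporter cells, compounds added in DMSO after 5 h plating, incubated 16 h at 37 C. Beta-lactamase read via 2 h room-temperature LiveBLAzer B/G FRET substrate, fluorescence intensity.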
The target in assay [10] is 5-hydroxytryptamine receptor 2A (Homo sapiens) (UniProt P28223). In words: 5-hydroxytryptamine receptor 2A (HTR2A) small molecule antagonists, cell-based qHTS assay (AID 1963586). Also: nearly all actives have a fitted effect of over 45% in size. Also: potency is read from the fitted curve at half-maximal effect. An outline of the steps:
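Antagonist-mode intracellular calcium assay: DOI (4 nM) added after 5 min compound pre-incubation at room temperature to dye-loaded HTR2A-CHO cells. Fluorescence followed for 3 min, sampled every second.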

Assay [11] has the same target. In words: 5-hydroxytryptamine receptor 2A (HTR2A) small molecule agonists, cell-based qHTS assay (AID 1963587). Also: nearly all actives have a fitted effect of over 30% in size. Also: potency is read from the fitted curve at half-maximal effect. An outline of the steps:
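HTR2A-CHO cells, plated 18 h at 37 C/5% CO2, dye-loaded 1 h at 37 C; compounds in DMSO added by pin tool (agonist mode). Intracellular calcium flux read as kinetic fluorescence on FDSS over 2 min at 1 s intervals.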

Assay [12] addresses Muscarinic acetylcholine receptor M1 (Homo sapiens) (UniProt P11229). In words: Cholinergic receptor muscarinic 1 (CHRM1) small molecule antagonists, cell-based qHTS assay (AID 1963588). Also: nearly all actives have a fitted effect of over 40% in size. An outline of the steps:
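CHRM1-CHO calcium-flux assay, antagonist mode. Cells were seeded 18 h, dye-loaded 1 h at 37 C and given compound for 5 min at RT, then acetylcholine was added at 50nM. FDSS fluorescence was read 3 min; 15 concentrations, three runs.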

Assay [13] has the same target. In words: Cholinergic receptor muscarinic 1 (CHRM1) small molecule agonists, cell-based qHTS assay (AID 1963589). Also: nearly all actives have a fitted effect of over 35% in size. An outline of the steps: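 CHO cells stably expressing human CHRM1 were loaded with calcium dye for 1 h at 37 C, then compound was added in agonist mode. Intracellular calcium fluorescence was followed kinetically at 1 s intervals. Fifteen concentrations were tested in three independent runs.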

The target of assay [14] is Beta-2 adrenergic receptor (Homo sapiens) (UniProt P07550). The experiment in a line: Adrenergic beta2 receptor (ADRB2) small molecule antagonists, cell-based qHTS assay (AID 1963592). Also: series mostly up to about 92 µM; nearly all actives have a fitted effect of over 50% in size. The essentials:
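Cells (CHO, stable ADRB2 overexpression) incubated 18-20hr at 37C; compounds added from DMSO; agonist mix (1nM isoproterenol, 100uM IBMX, 25uM Ro-20-1724) added; 0.5hr RT; d2-cAMP and anti-cAMP-cryptate added; 1hr RT; 665/615 nm read.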

The target is the same in assay [15]. In words: Adrenergic beta2 receptor (ADRB2) small molecule agonists, cell-based qHTS assay (AID 1963593).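 Also: CHO cells stably overexpressing human ADRB2.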 The essentials:
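CHO cells stably over-expressing ADRB2 were plated overnight at 37C, then dosed with compounds plus a stimulation mix containing 100uM IBMX and 25uM Ro-20-1724 for 0.5hr at room temperature. cAMP was measured by HTRF competition, 1hr.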

The target of assay [16] is D(2) dopamine receptor (Homo sapiens) (UniProt P14416). The experiment in a line: Dopamine D2 receptor (DRD2) small molecule agonists, cell-based qHTS assay (AID 1963594). Also: nearly all actives have a fitted effect of over 35% in size. The essentials:
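HEK293 cells stably expressing DRD2 were cultured 24 h at 37 C, then given Ro20-1724 (0.1 mM final) and compounds for 10 min at room temperature. NKH477 (200nM) was then added for 30 min. cAMP was read by HTRF.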

Assay [17] has the same target. The experiment in a line: Dopamine D2 receptor (DRD2) small molecule antagonists, cell-based qHTS assay (AID 1963595; active = well fitted inhibition curve with a large enough effect in the signal ratio in the repeat runs, with a control signal flat; the % refers to the signal ratio). An outline of the steps:
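HEK293 cells stably expressing DRD2, preincubated with 0.1 mM Ro20-1724 and compounds 10 min, were stimulated with 200 nM NKH477 plus 12 nM quinpirole for 30 min at room temperature; cAMP measured by HTRF (665/620 nm).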

A short description of assay [18]: cAMP Responsive Elements (CRE) small molecule agonists, cell-based qHTS assay (AID 1963590). The essentials:
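CRE-bla HEK 293T cells, 2,000/well in DMEM with 10% dialyzed FBS and 25 mM HEPES, pre-incubated 18 h at 37 C, then exposed to compound 3 h at 37 C. Beta-lactamase reporter read with LiveBLAzer B/G FRET substrate after 2 h at room temperature.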

Assay [19] can be described thus: cAMP Responsive Elements (CRE) small molecule antagonists, cell-based qHTS assay (AID 1963591; active = well fitted inhibition curve with a large enough effect in the signal ratio in the repeat runs, not every such curve was filed as active; the % refers to the signal ratio). An outline of the steps:
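CRE-bla HEK293T cells plated 18 h, then given compound plus NKH477 at 0.25 uM final for 3 h at 37C. Beta-lactamase reporter read with LiveBLAzer B/G FRET substrate after 2 h at room temperature.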

Beta-2 adrenergic receptor (Homo sapiens), sequence (P07550 whole entry, looked up): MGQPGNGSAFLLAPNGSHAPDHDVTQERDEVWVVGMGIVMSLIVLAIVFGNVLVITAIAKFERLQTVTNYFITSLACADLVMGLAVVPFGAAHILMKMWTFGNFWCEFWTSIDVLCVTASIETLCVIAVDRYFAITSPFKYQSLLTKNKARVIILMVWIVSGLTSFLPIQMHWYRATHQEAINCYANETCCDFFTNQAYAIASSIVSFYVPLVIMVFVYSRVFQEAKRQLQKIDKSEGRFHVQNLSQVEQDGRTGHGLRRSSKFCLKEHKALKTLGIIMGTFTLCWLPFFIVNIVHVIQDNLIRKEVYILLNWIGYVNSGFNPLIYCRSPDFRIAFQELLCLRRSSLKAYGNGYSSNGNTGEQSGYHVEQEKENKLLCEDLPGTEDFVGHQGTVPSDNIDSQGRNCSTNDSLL
5-hydroxytryptamine receptor 2A (Homo sapiens), sequence (P28223 whole entry, looked up): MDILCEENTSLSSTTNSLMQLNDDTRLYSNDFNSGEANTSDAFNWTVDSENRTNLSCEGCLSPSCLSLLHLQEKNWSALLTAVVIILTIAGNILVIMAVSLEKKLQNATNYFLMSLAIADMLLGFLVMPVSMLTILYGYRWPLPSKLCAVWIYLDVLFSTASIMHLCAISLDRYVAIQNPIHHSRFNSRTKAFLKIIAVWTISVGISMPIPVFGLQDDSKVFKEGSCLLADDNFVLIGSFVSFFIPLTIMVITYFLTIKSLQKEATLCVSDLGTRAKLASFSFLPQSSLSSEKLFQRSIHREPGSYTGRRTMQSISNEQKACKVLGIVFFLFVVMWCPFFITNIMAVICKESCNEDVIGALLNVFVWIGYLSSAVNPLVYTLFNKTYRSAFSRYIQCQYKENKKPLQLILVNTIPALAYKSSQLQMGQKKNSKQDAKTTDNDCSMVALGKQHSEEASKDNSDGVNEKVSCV
D(2) dopamine receptor (Homo sapiens), sequence (P14416 whole entry, looked up): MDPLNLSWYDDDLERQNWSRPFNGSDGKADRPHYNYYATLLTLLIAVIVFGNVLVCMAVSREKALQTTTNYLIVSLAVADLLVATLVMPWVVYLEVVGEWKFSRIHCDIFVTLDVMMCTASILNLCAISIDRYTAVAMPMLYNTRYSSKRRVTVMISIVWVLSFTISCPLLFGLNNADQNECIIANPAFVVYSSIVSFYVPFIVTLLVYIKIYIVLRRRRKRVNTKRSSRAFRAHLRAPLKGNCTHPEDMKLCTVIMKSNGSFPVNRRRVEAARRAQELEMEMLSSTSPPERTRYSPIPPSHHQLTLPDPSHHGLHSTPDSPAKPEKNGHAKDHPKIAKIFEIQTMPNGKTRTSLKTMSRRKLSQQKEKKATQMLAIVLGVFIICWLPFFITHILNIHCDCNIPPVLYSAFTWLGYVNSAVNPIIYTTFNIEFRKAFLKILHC
KiSS-1 receptor (Homo sapiens), sequence (Q969F8 whole entry, looked up): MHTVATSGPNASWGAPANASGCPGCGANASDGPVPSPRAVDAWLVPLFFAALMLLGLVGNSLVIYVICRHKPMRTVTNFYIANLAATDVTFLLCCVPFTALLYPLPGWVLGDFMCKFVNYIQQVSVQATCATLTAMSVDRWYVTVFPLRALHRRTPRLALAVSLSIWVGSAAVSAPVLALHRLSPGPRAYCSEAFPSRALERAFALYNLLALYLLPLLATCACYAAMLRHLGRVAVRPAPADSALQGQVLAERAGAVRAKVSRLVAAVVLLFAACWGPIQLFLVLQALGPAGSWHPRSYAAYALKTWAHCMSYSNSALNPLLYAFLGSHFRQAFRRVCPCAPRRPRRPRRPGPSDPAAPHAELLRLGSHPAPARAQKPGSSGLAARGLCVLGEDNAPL
Muscarinic acetylcholine receptor M1 (Homo sapiens), sequence (P11229 whole entry, looked up): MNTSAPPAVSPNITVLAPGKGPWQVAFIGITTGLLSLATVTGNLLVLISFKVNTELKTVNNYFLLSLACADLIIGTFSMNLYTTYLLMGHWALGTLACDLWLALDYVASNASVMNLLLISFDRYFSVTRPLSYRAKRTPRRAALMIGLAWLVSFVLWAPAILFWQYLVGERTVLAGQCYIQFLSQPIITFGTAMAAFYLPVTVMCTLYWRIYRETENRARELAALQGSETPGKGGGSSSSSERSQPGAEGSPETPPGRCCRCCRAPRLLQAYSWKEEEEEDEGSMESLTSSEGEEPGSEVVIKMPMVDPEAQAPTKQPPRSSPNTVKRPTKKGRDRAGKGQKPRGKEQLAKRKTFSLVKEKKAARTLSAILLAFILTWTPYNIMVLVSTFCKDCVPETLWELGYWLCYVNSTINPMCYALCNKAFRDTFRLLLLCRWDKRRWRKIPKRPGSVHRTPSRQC
Gonadotropin-releasing hormone receptor (Homo sapiens), sequence (P30968 whole entry, looked up): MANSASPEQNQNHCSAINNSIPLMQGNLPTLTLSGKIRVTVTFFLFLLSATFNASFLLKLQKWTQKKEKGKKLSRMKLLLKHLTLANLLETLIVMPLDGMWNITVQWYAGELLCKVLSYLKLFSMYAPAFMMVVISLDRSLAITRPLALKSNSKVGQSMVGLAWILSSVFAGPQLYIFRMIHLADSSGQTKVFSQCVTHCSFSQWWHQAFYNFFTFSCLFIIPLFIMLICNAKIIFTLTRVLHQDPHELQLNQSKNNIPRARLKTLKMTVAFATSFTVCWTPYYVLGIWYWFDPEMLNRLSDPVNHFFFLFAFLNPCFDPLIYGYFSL

On to `CCCCNC(=S)NCCCC`, for which the Potency result in assay [1], in assay [2], in [3], in [4], in [5] and in [6] was “inactive” each time. Further, the Potency entry in assay [7], in [8], in assay [9], in assay [10], in assay [11] and in assay [12] was “inactive” in each case. Besides, the Potency entry in assay [13], in [14], in assay [15], in assay [16] and in assay [17] was “inactive” each time.

As for `CC(=O)Nc1ccc(S(=O)(=O)Nc2ccc([N+](=O)[O-])cc2)cc1`, the Potency result in assay [1], in assay [2], in assay [3], in assay [4], in [5] and in assay [6] was “inactive” in each case. Moreover, the Potency entry in assay [7], in assay [9], in assay [10], in [11], in assay [12] and in assay [13] was “inactive” throughout. The Potency result in assay [18], in assay [19], in assay [14], in [15], in assay [16] and in assay [17] was “inactive” in each case.

In the case of `CC1C2CC(CC2C2CCCC(O)C2)C1(C)C` (configuration not stated), the Potency result in assay [1], in assay [2], in assay [3], in assay [4], in assay [5] and in assay [6] was “inactive” in each case. In addition, the Potency entry in assay [8], in [9], in assay [10], in [11], in assay [12] and in assay [13] was “inactive” in each case. Besides, the Potency entry in assay [14], in assay [15], in assay [16] and in assay [17] was “inactive” each time.

On to `On1ccccc1=S`, for which the Potency entry in assay [1], in assay [2], in [3], in assay [4], in assay [5] and in [6] was “inactive” throughout. The Potency result in assay [10], in assay [12], in assay [18], in assay [14], in assay [16] and in [17] was “inactive” in each case. Besides, the Potency in [7] is 0.718 µM (active); in [11], 21.7 µM (active).

For the compound `CN1CCC[C@@H]1CCO[C@](C)(c1ccccc1)c1ccc(Cl)cc1`, the Potency entry in assay [1], in [2], in assay [3], in [4], in assay [5] and in assay [6] was “inactive” each time. Also, the Potency result in [7], in assay [8], in assay [9] and in assay [16] was “inactive” in each case.

Take `CCCN(C1CCN(C(=O)C2CCNCC2)CC1)[C@@H]1CCc2ccc(OC)cc2C1`: the Potency result in assay [1], in assay [2], in assay [3], in [4], in assay [5] and in assay [6] was “inactive” each time. The Potency result in [7], in [8], in [9], in assay [12], in assay [13] and in assay [14] was “inactive” throughout. Besides, the Potency entry in assay [16] and in [17] was “inactive” each time. Besides, the Potency in [10] was 37.5 µM (active); in [11], 17.4 µM (active).

As for `CC(=O)CC(=O)Nc1ccc(S(=O)(=O)O)cc1`, the Potency result in [1], in assay [2], in assay [3], in assay [4], in assay [5] and in assay [6] was “inactive” each time. Also, the Potency entry in assay [7], in assay [9], in [10], in assay [11], in assay [12] and in assay [13] was “inactive” in each case. For the same compound, the Potency entry in assay [14], in [15], in [16] and in assay [17] was “inactive” each time.
